Test results published in PubChem BioAssay (NCI).
About 83,000 compounds went through this panel and 20% of them were active in at least one assay; those are over-represented in the sample as a whole.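 The test compound was applied at a single concentration to cells in 96-well plates for 48 hours, and percent growth was recorded.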 Unmarked numbers belong to inactive results. Activity calls are given as the source filed them. The calls were made as follows: active = growth percent below 10; inactive = the rest.

What follows are compounds tested on SK-MEL-2 melanoma (assay: NCI-60 one-dose screen, 48 h (100 = growth as untreated, 0 = no growth, -100 = all killed)). Settings: 10 µM unless noted.

Structure (SMILES) | growth
CN1CCN(CCCNC(=O)c2c3c(n4ccccc24)C(=O)c2ncccc2C3=O)CC1 | 9.41% (active)
CN1CCN(CC(=O)N(C)c2ccc(N=C(c3ccccc3)c3c(O)[nH]c4ccc([N+](=O)[O-])cc34)cc2)CC1 | 52.7%
CCCCCCCCNc1ncnc2c1ncn2Cc1nnc2c3ccccc3c(Cl)nn12 | 16.7%
CC/C(=C(/c1ccc(Cl)cc1)c1ccc(OCCCN(C)C)cc1)c1ccc(OC)cc1 | 105%
CCN(CC)CCCNC(=O)c1c2c(n3ccccc13)C(=O)c1ncccc1C2=O | -55.3% (active)
CCCn1cnc2c(c1=N)C(c1ccc(Cl)cc1)c1sc3c(F)cccc3c1O2 (stereo not given) | 103%
Cc1ccc(C23CCC(=O)N2CCc2cncn23)cc1 (stereo not given) | 107%
O=C(COc1ccc(/C=C2\Oc3ccccc3C2=O)cc1)Nc1nccs1 | 93.6%
Cc1c(C(=O)C(SC(=S)N2CCOCC2)SC(=S)N2CCOCC2)nnn1-c1ccc([N+](=O)[O-])cc1 | 106%
O=[N+]([O-])c1ccc(Oc2cccc3c(Oc4ccc([N+](=O)[O-])cc4[N+](=O)[O-])cccc23)c([N+](=O)[O-])c1 | 90.4%
CN(C)CCOc1ccc(/C(=C(/CCCCCCCCCC[P+](c2ccccc2)(c2ccccc2)c2ccccc2)c2ccccc2)c2ccccc2)cc1 | -75.9% (active)
CC1(C)CC[C@]2(CO)CC[C@]3(C)C(=CC[C@@H]4[C@@]5(C)CCNCC(C)(C)[C@@H]5CC[C@]43C)[C@@H]2C1 | 53.7%
O=c1oc2ccccc2cc1-c1nn(-c2ccccc2)cc1/C=N/Nc1nc(-c2ccccc2)c(N=Nc2ccccc2)s1 | 64.9%
COc1cc(/C=C2\CN(S(=O)(=O)c3ccc(C)cc3)C/C(=C\c3cc(CN4CCCC4)c(O)c(OC)c3)C2=O)cc(CN2CCCC2)c1O | 14.4%
Nc1ccc(Cl)c2c(=O)c3ccccc3[nH]c12 | 81.2%
COC(=O)c1sc(-c2ccc(C)cc2)cc1O | 99%
CCOC(=O)CSc1nc2sc3c(c2c(=O)n1-c1ccccc1)CCCCC3 | 103%
O=C1NCCS(=O)(=O)/C1=C\C=C\c1cccc(C(F)(F)F)c1 | 54.8%
COc1cc(/C=C2\C(=O)N(CCOc3cc(O)c4c(=O)cc(-c5ccccc5)oc4c3)c3ccccc32)cc(OC)c1O | 74.1%
CNC1=C([N+](=O)[O-])C(c2ccc(OC)cc2)C(C#N)=C(c2ccc[nH]2)O1 (stereo not given) | 108%

Structure (SMILES) | growth
COc1cccc2cc(N(C)c3ncnc4ccccc34)ccc12 | 30.1%
Cc1[nH]c(C(=O)Nc2ccc(C(N)=O)cc2OC(C)C)c(Cl)c1Cl | 100%
Nc1nc(N)c2c(n1)NC(c1cccc(Nc3ccnc4cc(C(F)(F)F)ccc34)c1)CC(c1ccc(Cl)cc1)=N2 (stereo not given) | 42.7%
COC1=C(OC)C(=O)C(CCCCCCCCCCO)=C(C)C1=O | 49.8%
O=C1c2c(c3c4cccnc4[nH]c3c3ccc4ccccc4c23)C(=O)N1O | 91%
CCN1CCN(C(=O)[C@]23CC[C@@H](C)[C@H](C)[C@@H]2C2=CC[C@@H]4[C@@]5(C)C/C(=C/c6ccncc6)C(=O)C(C)(C)[C@@H]5CC[C@@]4(C)[C@]2(C)CC3)CC1 | 33.5%
C=CC(=O)Nc1ccc2ncnc(Nc3cccc(NS(=O)(=O)CCC)c3Cl)c2c1 | 51.9%
COc1ccccc1/C=C/C1=C(C)CCC(c2ccccc2OC)C1C (stereo not given) | -7.95% (active)
CN(C)CCOc1nc2c3cc([N+](=O)[O-])ccc3nn2c2ccccc12 | 91.6%
COc1ccc(-c2nc(SCCC(C)C)nc(N/N=C(/C)c3ccc(N)cc3)c2C#N)cc1 | 109%
O=C(c1ccccc1)[C@@H](c1ccccc1)[C@]1(O)C(=O)Nc2ccccc21 | 96.9%
CCOC(=O)C1=C(c2ccccc2)N=C2SC=C(c3cccc([N+](=O)[O-])c3)N2C1c1ccc(O)cc1 (stereo not given) | 96.7%
Cn1nc(-c2ccc(Cl)cc2)nc2c(=O)n(C)c(=O)nc1-2 | -44.6% (active)
COC1CC(O)C2=C(CC3C(/C(C)=C\CC=C(C)C)CCC3(C)O2)C1=O (stereo not given) | 96.9%
COc1cc(C(=O)/C=C/c2c(-c3cccs3)nc3sc(C)cn23)cc(OC)c1OC | 13.1%
CSc1nc(N)c2c(n1)NC(c1ccccc1)C1CCc3ccccc3C1=N2 (stereo not given) | 30.1%
COC(=O)c1c(C)nc(C)c2c1C(=O)C(Br)=C(NCCCCO)C2=O | 64.7%
COc1ccc(S(=O)(=O)Oc2ccc(-c3sc4cc(OS(=O)(=O)c5ccc(OC)cc5)ccc4c3C(=O)c3ccc(OCCN4CCCCC4)cc3)cc2)cc1 | 119%
C=C(c1ccc(C(=O)O)c(F)c1)c1cc2c(cc1C)C(C)(C)C=CC2(C)C | 87.1%
COc1cc(C2=Nc3c(N)nc(N)nc3NC(c3cccc(Nc4ccnc5cc(C(F)(F)F)ccc45)c3)C2)cc(OC)c1OC (stereo not given) | 88%
